Legend:
[1] = tested on: Vero E6 infected with SARS-CoV-2; experiment: morphology score (similarity to uninfected cells); higher = more like uninfected cells; details: 24 h
[2] = tested on: Vero E6 infected with SARS-CoV-2; experiment: SARS-CoV-2 infection rate relative to infected DMSO; higher = more infection, active = 60 or less; details: 24 h

Row | SMILES | morphology score [1] | SARS-CoV-2 infection rate [2]
1 | CCOC(=O)[C@H](CCc1ccccc1)N[C@@H](C)C(=O)N1CCC[C@H]1C(=O)O [enalapril] (10 µM) | 0.198 | 96.5% (inactive)
2 | CN(CCOc1ccc(NS(C)(=O)=O)cc1)CCc1ccc(NS(C)(=O)=O)cc1 [dofetilide] (10 µM) | 0.059 | 112% (inactive)
3 | CC(C)c1ccc(C(=O)c2cccs2)c(SCCCCCCCCN(C)C)n1 (0.833333 µM) | 0.361 | 94.5% (inactive)
4 | C[C@@H]1CCO[C@H]2Cn3cc(C(=O)NCc4ccc(F)cc4F)c(=O)c(O)c3C(=O)N12 [dolutegravir] (10 µM) | 0.0816 | 112% (inactive)
5 | CC(C)(C)c1ccc(C(=O)Nc2cn3cc(-n4ccnc4)ccc3n2)cc1 (10 µM) | -0.0468 | 100% (inactive)
6 | COc1cc(C(=O)NCCCCCC(=O)O)cc(OC)c1OC [capobenic-acid] (10 µM) | 0.0878 | 108% (inactive)
7 | C#CCN[C@@H]1CCc2ccccc21 [rasagiline] (10 µM) | 0.0975 | 115% (inactive)
8 | CC[C@H](C)C(=O)O[C@H]1C[C@H](O)C=C2C=C[C@H](C)[C@H](CC[C@@H](O)C[C@@H](O)CC(=O)O)[C@H]21 (10 µM) | 0.0616 | 106% (inactive)
9 | Cc1c(C(=O)N2CCOc3ccc(-c4ccc(N)nc4)cc3C2)ccc(S(C)(=O)=O)c1F (0.833333 µM) | -0.0918 | 110% (inactive)
10 | CCOc1ccc(-n2c([C@@H](C)N(Cc3cccnc3)C(=O)Cc3ccc(OC(F)(F)F)cc3)nc3ncccc3c2=O)cc1 (racemic) (10 µM) | 0.181 | 98.8% (inactive)
11 | O=C1C[C@@H]2OCC=C3CN4CC[C@]56c7ccccc7N1[C@H]5[C@H]2[C@H]3C[C@H]46 [strychnine] (10 µM) | 0.314 | 90% (inactive)
12 | Cc1ncc(COP(=O)([O-])[O-])c(CN(CCN(CC(=O)O)Cc2c(COP(=O)([O-])O)cnc(C)c2O)CC(=O)O)c1O.[Mn].[Na+].[Na+].[Na+] [Mangafodipir (trisodium)] (10 µM) | -0.000637 | 120% (inactive)
13 | CCCCCC(=O)O[C@]1(C(C)=O)CC[C@H]2[C@@H]3CCC4=CC(=O)CC[C@]4(C)[C@H]3CC[C@@]21C [17-hydroxyprogesterone-caproate] (10 µM) | 0.523 | 85.5% (inactive)
14 | O=C(C1CC1)N1CC[C@@H](Cc2n[nH]c(=O)n2-c2ccc(-c3ccc4occc4c3)cc2)C1 (10 µM) | 0.269 | 90.5% (inactive)
15 | CCCCNc1ncc2c(-c3ccc(CN4CCN(C)CC4)cc3)cn([C@H]3CC[C@H](O)CC3)c2n1 (10 µM) | -0.164 | 119% (inactive)
16 | CN(CCc1ccc(Cl)c(Cl)c1)CCN1CCCC1 (10 µM) | 0.355 | 74.5% (inactive)
17 | Cc1c(N)nc([C@H](CC(N)=O)NC[C@H](N)C(N)=O)nc1C(=O)N[C@H](C(=O)N[C@H](C)[C@@H](O)[C@H](C)C(=O)N[C@H](C(=O)NCCc1nc(-c2nc(C(=O)NCCC[S+](C)C)cs2)cs1)[C@@H](C)O)[C@@H](OC1OC(CO)C(O)C(O)C1OC1OC(CO)C(O)C(OC(N)=O)C1O)c1cnc[nH]1 (some centres not stated) [bleomycin] (10 µM) | 0.0285 | 100% (inactive)
18 | CCCCCCCCCCCCC/C=C/[C@@H](O)[C@@H](N)CO[P@](=O)(O)OCC[N+](C)(C)C [sphingosylphosphorylcholine] (10 µM) | 0.000181 | 112% (inactive)
19 | COc1cc(OCc2cccc(-c3ccccc3)c2C)cc(OC)c1CN1CCCC[C@H]1C(=O)O [PD1-PDL-inhibitor-1] (10 µM) | 0.00556 | 95% (inactive)

Row | SMILES | morphology score [1] | SARS-CoV-2 infection rate [2]
20 | O=C1c2ccccc2CCC1CNCCc1ccc(O)cc1 (configuration not stated) (10 µM) | 0.0149 | 106% (inactive)
21 | CC[N+](CC)(CC)CCOc1ccc(/C=C/c2ccccc2)cc1 (10 µM) | -0.141 | 105% (inactive)
22 | Oc1cccc(-c2c3nc(c(-c4cccc(O)c4)c4ccc([nH]4)c(-c4cccc(O)c4)c4nc(c(-c5cccc(O)c5)c5ccc2[nH]5)CC4)C=C3)c1 [temoporfin] (0.833333 µM) | -0.0311 | 111% (inactive)
23 | CC(=O)O[C@H]1C[C@@]2(C)[C@@H](C[C@@H](O)[C@H]3[C@@]4(C)CC[C@@H](O)[C@@H](C)[C@@H]4CC[C@@]32C)/C1=C(\CCC=C(C)C)C(=O)O [fusidic-acid] (10 µM) | 0.063 | 98% (inactive)
24 | Cc1[nH]c2ccccc2c1CCNC(=O)c1cccs1 (10 µM) | 0.142 | 103% (inactive)
25 | CC(C)NCC(O)COc1cccc2ccccc12 (configuration not stated) [propranolol] (10 µM) | 0.148 | 103% (inactive)
26 | COc1cc(C)nc(-n2nc(C)cc2OC)n1 [epirizole] (10 µM) | 0.0529 | 111% (inactive)
27 | COc1ccc(NS(=O)(=O)c2ccc(I)cc2)cc1N1CCN(C)CC1 (10 µM) | 0.195 | 98.5% (inactive)
28 | C[C@H](N/C(=N/C#N)Nc1cccc2ncccc12)c1ccccc1 (10 µM) | 0.0952 | 98.5% (inactive)
29 | COc1ccn2ncc(-c3nc4[nH]nc(NC(=O)c5ccc(F)cc5)c4cc3F)c2c1 (10 µM) | 0.00883 | 111% (inactive)
30 | CSc1nc(NC2CCCC2)c([N+](=O)[O-])c(NC2CCCC2)n1 (10 µM) | 0.349 | 88% (inactive)
31 | Cc1ccc(-c2nc3ccc(C)cn3c2CC(=O)N(C)C)cc1 (10 µM) | 0.137 | 98.5% (inactive)
32 | CN1C(=O)N(c2cc(Cl)cc(Cl)c2)C(=O)[C@]12CN(c1ccc(C(=O)O)cn1)C[C@H]2c1ccc(C#N)cc1 (10 µM) | 0.0204 | 114% (inactive)
33 | CC(=O)Nc1ccccc1 [acetanilide] (10 µM) | 0.174 | 102% (inactive)
34 | CC(C)(C)Cn1c(N)nc2ccc(-c3[nH]c(C(C)(C)C)nc3-c3ccc(F)cc3)nc21 (10 µM) | -0.205 | 111% (inactive)
35 | CCCCC(=O)O[C@H]1CC[C@H]2[C@@H]3CCc4cc(O)ccc4[C@H]3CC[C@]12C (10 µM) | -0.00932 | 89% (inactive)
36 | CN(C)CCC=C1c2ccccc2C=Cc2ccccc21 [cyclobenzaprine] (10 µM) | 0.228 | 78% (inactive)
37 | NCC(CC(=O)O)c1ccc(Cl)cc1 (configuration not stated) [baclofen] (10 µM) | 0.138 | 109% (inactive)
38 | Cc1cc(C)c2c(N)c(C(=O)NCc3ccc(Cl)cc3)sc2n1 (10 µM) | 0.0846 | 99% (inactive)

Row | SMILES | morphology score [1] | SARS-CoV-2 infection rate [2]
39 | Cn1ncc(Cl)c1-c1cc(C(=O)N[C@H](CN)Cc2cccc(F)c2)sc1Cl (10 µM) | 0.197 | 107% (inactive)
40 | C=C[C@H]1CN2CC[C@H]1C[C@@H]2[C@@H](O)c1ccnc2ccc(OC)cc12 [quinidine] (10 µM) | 0.155 | 108% (inactive)
41 | Cc1cc(C(=O)NOCCO)c(Nc2ccc(I)cc2F)n(C)c1=O (10 µM) | -0.0952 | 107% (inactive)
42 | COC(=O)[C@]12CCC(C)(C)C[C@H]1[C@H]1C(=O)C=C3[C@@]4(C)C=C(C#N)C(=O)C(C)(C)[C@@H]4CC[C@@]3(C)[C@]1(C)CC2 [Bardoxolone Methyl] (10 µM) | -0.259 | 107% (inactive)
43 | Cc1cc(-c2cc(O)ccc2Cl)cc2nnc(Nc3ccc(OCCN4CCCC4)cc3)nc12 (0.833333 µM) | -0.04 | 103% (inactive)
44 | C#C[C@]1(O)CC[C@H]2[C@@H]3CCC4=CC(=O)CC[C@@H]4[C@H]3C(=C)C[C@@]21CC [etonogestrel] (10 µM) | 0.249 | 90.5% (inactive)
45 | CC[C@@H]([C@H](C)O)n1ncn(-c2ccc(N3CCN(c4ccc(OC[C@@H]5CO[C@@](Cn6cncn6)(c6ccc(F)cc6F)C5)cc4)CC3)cc2)c1=O [posaconazole] (0.833333 µM) | 0.204 | 102% (inactive)
46 | O=C1NCN(c2ccccc2)C12CCN(CC1COc3ccccc3O1)CC2 (configuration not stated) [spiroxatrine] (10 µM) | -0.179 | 114% (inactive)
47 | Cc1ccc(C(=O)Cn2c3c(sc2=N)CCCC3)cc1 [pifithrin-alpha] (10 µM) | -0.224 | 108% (inactive)
48 | CO[C@@H](C(=O)N1Cc2[nH]nc(NC(=O)c3ccc(N4CCN(C)CC4)cc3)c2C1)c1ccccc1 [danusertib] (10 µM) | 0.109 | 115% (inactive)
49 | O=C(COc1ccc(Cl)cc1)N[C@H]1CC[C@H](NC(=O)COc2ccc(Cl)cc2)CC1 (10 µM) | -0.175 | 106% (inactive)
50 | Cc1cc(OCc2nnc(SC3CCCC3)n2-c2cccnc2)ccc1-c1ccc(S(C)(=O)=O)cc1 (0.833333 µM) | 0.0612 | 100% (inactive)
51 | COc1ccc(Br)cc1S(=O)(=O)NC(=O)/C=C/c1ccccc1Cc1ccc2ccccc2c1 (10 µM) | 0.19 | 79.5% (inactive)
52 | CC[C@]12C=CCN3CC[C@@]4(c5cc([C@@]6(C(=O)OC)C[C@@H]7C[C@@H](C(C)(F)F)CN(Cc8c6[nH]c6ccccc86)C7)c(OC)cc5N(C)[C@H]4[C@@](O)(C(=O)OC)[C@@H]1OC(C)=O)[C@@H]32 [Vinflunine Ditartrate] (10 µM) | -0.12 | 105% (inactive)
53 | COC(=O)c1ccc2c(c1)NC(=O)/C2=C(\Nc1ccc(N(C)C(=O)CN2CCN(C)CC2)cc1)c1ccccc1 [nintedanib] (10 µM) | -0.0524 | 108% (inactive)
54 | O=C(O)c1ccccc1 [benzoic-acid] (10 µM) | 0.0363 | 110% (inactive)
55 | C[N+]1(C)CCC(OC(=O)C(c2ccccc2)c2ccccc2)CC1 (10 µM) | 0.103 | 114% (inactive)
56 | Cc1ccc(-c2ncc(Cl)cc2-c2ccc(S(C)(=O)=O)cc2)cn1 [etoricoxib] (10 µM) | -0.139 | 114% (inactive)
